High-throughput results deposited in PubChem BioAssay by National Center for Advancing Translational Sciences (NCATS).
An excerpt weighted towards active compounds, which were near 0.59% of everything screened.
Vif-A3F inh = inhibitors of Vif-A3F interaction | AID 602313 | Potency, µM (titrated, usually from 46.1 µM) | HeLa A3F-eYFP + Vif (tagged APOBEC3F with the HIV-1 protein that degrades it), YFP fluorescence increase | 0.2% of 390,000 active; also: nearly all actives have a fitted effect of over 65% in size
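HeLa cells stably expressing Vif plus C-terminally eYFP-tagged A3F were seeded, incubated overnight at 37 deg C, dosed with compound, incubated overnight again at 37 deg C. Yellow fluorescence (Ex 488/Em 500-530) reported blocked Vif-mediated A3F-eYFP degradation.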
LDHA inh = blocks human lactate dehydrogenase A. purified LDHA, NADH/diaphorase-resazurin fluorescence; hits give low values. P00338. activity change, % (values are at about 110 or 230 µM). 0.15% of 480,000 active; in the data active = activity change below about -30%; inconclusive = mostly about -25% to -30%
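Resorufin fluorescence (ex540/em590), read at 0 and 20 min after diaphorase/resazurin addition, reports the NADH left after a 5 min room-temperature reaction of 2 nM human LDH5 with 0.06 mM NADH and 0.2 mM pyruvate.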
Vif-APOBEC3G blk = inhibitors of Vif-APOBEC3G interaction; Q9HC16; HeLa A3G-eYFP + Vif (tagged APOBEC3G with the HIV-1 protein that degrades it), YFP fluorescence, overnight; Potency, µM (highest dose often 46.1 µM), most hits filed as inhibitors; 0.076% of 410,000 active; AID 602310; also: nearly all actives have a fitted effect of over 60% in size
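Read-out is eYFP fluorescence (Ex 488/Em 500-530) from Vif-expressing HeLa A3G-eYFP cells; more signal means A3G escaped Vif-mediated degradation. Cells plated overnight, compound pinned in, incubated overnight at 37 deg C.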
PTHR1 ag = PTHR1 (human) receptor agonism; Q03431; HEK293 GP2 PTHR1 cells, GloSensor cAMP luminescence, 1 h; Potency, µM (titrated, usually from 115 µM), most hits filed as activators; 0.075% of 410,000 active; AID 743266; also: nearly all actives have a fitted effect of over 55% in size
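HEK-293-derived GP2 cells expressing PTHR1 and a GloSensor cAMP reporter, 3,000/well, plated overnight, given luciferin plus IBMX (each 0.5 mM as added) for 1 h at 37 °C, then compound for 1 h at 37 °C. Luminescence was read after 15 min at room temperature.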
IDH1 R132H inh = inhibitors of human mutant IDH1 R132H; Potency, µM (doses to about 76.6 µM), most hits filed as inhibitors; O75874; IDH1-R132H enzyme, NADPH consumption, diaphorase/resazurin fluorescence; 0.093% of 390,000 active; also: nearly all actives have a fitted effect of over 65% in size
Target sequence (O75874 whole entry R132H, stated change not applied): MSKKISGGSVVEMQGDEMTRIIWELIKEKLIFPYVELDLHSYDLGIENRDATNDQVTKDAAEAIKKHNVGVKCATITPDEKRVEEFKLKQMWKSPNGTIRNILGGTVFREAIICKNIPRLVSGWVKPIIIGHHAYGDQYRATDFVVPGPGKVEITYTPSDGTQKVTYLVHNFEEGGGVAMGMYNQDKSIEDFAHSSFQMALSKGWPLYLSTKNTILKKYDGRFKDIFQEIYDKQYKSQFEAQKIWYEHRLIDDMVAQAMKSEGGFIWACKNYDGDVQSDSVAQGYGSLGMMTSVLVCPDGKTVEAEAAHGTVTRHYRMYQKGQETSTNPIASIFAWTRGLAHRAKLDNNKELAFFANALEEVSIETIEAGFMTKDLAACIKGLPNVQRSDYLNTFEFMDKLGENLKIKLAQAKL
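IDH1-R132H (0.5 ug/mL dispensed) in pH 7.5 Tris buffer was preincubated 30 min with compound, then given a substrate mix of 0.016 mM NADPH and 2 mM alpha-KG for 80 min at room temperature; remaining NADPH was read by diaphorase/resazurin fluorescence.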
PINK1 expr mod = changes PINK1 expression; PINK1 immunofluorescence, high-content cytometry, 24 h; Potency, µM (titrated, usually from 76.6 µM), hits mostly activators; 0.2% of 410,000 active; active = well fitted activation curve with a large enough effect; inconclusive = small, poorly fitted or top-dose-only effect; cell line not stated here; also: nearly all actives have a fitted effect of over 65% in size
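PINK1 protein, normally rapidly degraded, was detected by immunofluorescence after 24 hour compound treatment of a stable cell line. Titration data (5 concentrations) came from laser-scanning cytometry, with CCCP-treated wells as controls.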
Resorufin autofl = counter-screen for mutant IDH1 inhibitors: fluorescence interference. shares compounds with IDH1 R132H inh. Resorufin detection reagent fluorescence interference, cell-free. inhibition of signal, % at 51.2 µM. 750 tested, under 10 active. AID 623980
IDH1 WT = selectivity of mutant IDH1 inhibitors: human wild-type IDH1; shares compounds with IDH1 R132H inh; WT IDH1 enzyme, NADPH diaphorase/resazurin fluorescence; Potency, µM (top dose mostly 115 µM), hits mostly inhibitors; 9% of 750 active; AID 623995; also: nearly all actives have a fitted effect of over 55% in size
Target sequence (O75874 whole entry, looked up): as the sequence (O75874 whole entry R132H, stated change not applied) above, with H132R counted along it
mIDH1 confirm = mutant IDH1 (human) inhibition, confirmed | shares compounds with IDH1 R132H inh | IDH1 R132H enzyme, NADPH diaphorase/resazurin fluorescence | Potency, µM (series often up to 76.6 µM), usual class: inhibitors | 83% of 750 active | AID 624002; also: nearly all actives have a fitted effect of over 50% in size
Numbers stand for hits; - = inactive; ? = inconclusive; . = not tested or not shown. Unless noted, calls follow the shape of the dose curve; as a rule, active = well fitted curve in the direction sought with a large enough effect; inconclusive = small, poorly fitted or top-dose-only effect, or another doubt; inactive = no such curve, though single readings can be large; an effect the other way counts as inactive or inconclusive.

SMILES	Vif-A3F inh	LDHA inh	Vif-APOBEC3G blk	PTHR1 ag	IDH1 R132H inh	PINK1 expr mod	Resorufin autofl	IDH1 WT	mIDH1 confirm
CC(C)CCNC(=O)C(c1ccc(O)cc1)N(C(=O)C1COc2ccccc2O1)c1cccc(O)c1 (stereo not drawn)	-	-	-	-	?	-	-	-	?
COc1cccc(C(=O)/C(C#N)=C\c2ccc(OC(F)F)c(OC)c2)c1	.	-	.	.	.	.	.	.	.
CCOC(=O)CN1C(=O)c2ccccc2C1=O	-	-	-	-	-	-	.	.	.
Cc1ccc(S(=O)(=O)CCc2nnc(NC(=O)CCl)s2)cc1C	-	-	-	-	?	-	-	-	31.6µM
COc1cc(OC)c(NC(=O)c2ccc3c(SCC(=O)O)c4c(nc3c2)CCCC4)cc1Cl	-	-	-	-	?	-	-	-	28µM
C[C@H](CO)N1C[C@H](C)[C@@H](CN(C)Cc2ccc(C(=O)Nc3ccccc3N)cc2)Oc2c(NC(=O)C3CCCCC3)cccc2C1=O	-	-	-	-	39.8µM	-	-	?	28.2µM
CC1(C)C(=O)NC(=O)C(C#N)C1c1ccccc1 (stereo not drawn)	.	-	.	.	.	.	.	.	.
CSc1nn(Cc2ccc(C)cc2)c(N)c1S(=O)(=O)c1ccccc1	-	-	-	-	32µM	-	-	-	10µM
Cc1ccc(/C=C/C(=O)c2ccc([N+](=O)[O-])o2)cc1	-	-	?	-	35.5µM	-	-	?	8.91µM
COc1ccc(-n2c(O)c(/C=N/NS(=O)(=O)c3cc(C)ccc3C)c3ccccc3c2=O)cc1OC	?	-	-	-	-	-	.	.	.
COc1cccc(Cn2c(=O)n(-c3cccc(Cl)c3C)c(=O)c3c4c(sc32)CN(C(C)=O)CC4)c1	-	-	-	-	35.5µM	-	-	20µM	25.1µM
COc1ccc2c(C(=O)c3ccc(C)cc3)n(Cc3ccc(C(N)=O)cc3)[n+]([O-])c2c1	-	-	-	-	?	-	-	-	15.8µM
CCn1c(=O)c2cc(C(=O)NCCc3cccc(C)c3)sc2c2ccccc21	-	-	-	-	-	-	.	.	.
CNc1c(NC(=O)CC(=O)OC)c(=O)oc2ccccc12	.	-	.	.	.	.	.	.	.
CC(=O)Nc1ccc(C=NNc2ccc(S(=O)(=O)Nc3ccccc3C(=O)O)cc2[N+](=O)[O-])cc1	-	?	-	-	-	-	.	.	.
CC(C)OC(=O)CCNC(=O)c1ccc(Cl)cc1Cl	.	-	.	.	.	.	.	.	.
Cc1ccc(NC(=O)Nc2ccon2)cc1	-	-	-	-	-	-	.	.	.
CSCCC(=O)Nc1nc(-c2ccccn2)cs1	-	-	-	-	-	-	.	.	.
O=C(NC1CCCCC1)C(c1ccc(Cl)cc1)N(C(=O)c1cnccn1)c1ccc2c(c1)OCO2 (stereo not drawn)	-	-	-	-	?	.	-	-	?
Cc1ccccc1N=C1c2cc([N+](=O)[O-])ccc2-c2ncccc21	-	-	-	-	?	-	-	-	22.4µM
CCc1ccc(NC(=O)CSC2=C(C#N)C(c3ccco3)C3=C(CCCC3=O)N2)cc1 (stereo not drawn)	-	-	-	-	-	-	.	.	.
O=C(O)c1cc(-c2ccc(-c3c(-c4ccc5c(c4)OCO5)noc3-c3ccsc3)cc2)nc2ccccc12	-	-	-	-	45µM	-	-	?	20µM
COc1cc(C#N)cc(Cl)c1OCc1ccccc1C#N	.	-	.	.	.	.	.	.	.
COc1ccc(CN(Cc2nc3ccccc3c(=O)[nH]2)C(=O)NC2CCCCC2)cc1	-	-	-	-	?	-	-	-	28.2µM
Cc1ccc2c(c1)c1c3n2CCN(C(=O)CCl)C3CCC1 (stereo not drawn)	-	-	-	-	46µM	-	-	?	16µM
SMILES	Vif-A3F inh	LDHA inh	Vif-APOBEC3G blk	PTHR1 ag	IDH1 R132H inh	PINK1 expr mod	Resorufin autofl	IDH1 WT	mIDH1 confirm
CC(=O)N1N=C(c2ccccc2Cl)CC1c1ccc2nccnc2c1 (stereo not drawn)	.	-	.	.	.	.	.	.	.
CCOC(=O)c1ccc(N2C(=O)c3n[nH]c(-c4cccs4)c3C2c2cccc(O)c2)cc1 (stereo not drawn)	-	-	-	-	?	-	-	-	15.8µM
Cc1cccc(Nc2nnc(SCC(=O)NC(=O)Nc3ccc4c(c3)OCCO4)s2)c1	-	-	-	-	-	-	.	.	.
c1ccc(N(c2ccccc2)c2nc(N3CCCC3)nc(-n3ccnc3)n2)cc1	-	-	-	-	9.3µM	-	-	-	6.3µM
O=C(O)c1ccc(Cl)c(S(=O)(=O)N(Cc2ccccc2)c2ccccc2Cl)c1	-	-	-	-	29.3µM	-	-	-	31.6µM
CCOc1cccc(N(C(=O)C2COc3ccccc3O2)C(C(=O)NC2CCCCC2)c2ccc(O)cc2)c1 (stereo not drawn)	-	-	-	-	?	-	-	-	5.62µM
COc1cccc(-c2ccc(-c3noc(-c4ccncc4)n3)c(OC)n2)c1	.	-	.	.	.	.	.	.	.
CCOC(=O)c1cc(-c2ccncc2)nc2c1c(C)nn2-c1ccccn1	-	-	-	-	?	-	-	?	22.4µM
CCCOc1ccc(Br)cc1C1C(C(=O)OCC)=C(C)Nc2nnnn21 (stereo not drawn)	.	-	.	.	.	.	.	.	.
COc1cc2cnc(-c3ccccc3)c(-c3ccc(C(F)(F)F)cc3)c2cc1OC	-	-	-	-	?	-	-	-	15.8µM
